The supplement of paper PMC10105736

test system: CG7945; assay: MAPPIT interaction score (arbitrary units); higher = stronger binary interaction signal, active = hit call of the paper; conditions: MAPPIT configuration: N-C; pair source set: Lit-BM-16;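 active = MAPPIT score above the 99th percentile of random reference set scores in the same batch; inactive = at or below it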
Experimental: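 MAPPIT in HEK293T cells: Drosophila bait and prey ORFs (from the FlyBi ORF collection) were co-transfected in quadruplicate, with two wells stimulated by erythropoietin. Interaction-dependent JAK-STAT activation was read out with a STAT-responsive firefly luciferase reporter. Positive calls use the 99th percentile of random reference set (RRS) scores within each batch […]. Batches Dvs01 and Dvs02 used the N-N configuration and Dvs04 the N-C configuration. Pairs come from FlyBi screens, CuraGen, DPiM, Finley Y2H, Lit-BM-16, Lit-BS-16 and RRS.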
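Note: HEK293T cells with Epo stimulation, STAT-responsive firefly luciferase reporter, fold induction versus unstimulated cells divided by the larger fold induction of two negative controls lacking either bait or prey.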

| Substance | MAPPIT interaction score |
| --- | --- |
| DnaJ-1 | 1.15 (inactive) |
